Experimental data taken from the supplement of paper PMC12339681.
Where a name gives a salt, the structure may show the parent alone.

Test system: PBMC-derived induced microglia-like cells (piMGLC)
Experiment: synaptosome phagocytic index relative to DMSO control (fraction of DMSO); higher = more phagocytosis
Settings: concentration: 10 uM (2 uM for compounds listed in Table S2); pretreatment time: 24 h; assay time: 3 h

| Structure (SMILES) | synaptosome phagocytic index |
| --- | --- |
| CC(C)(C)c1cnc(CSc2cnc(NC(=O)C3CCNCC3)s2)o1 | 0.572 |
| Nc1nnc(-c2cccc(Cl)c2Cl)c(N)n1 [Lamotrigine] | 1.3 |
| C=C[C@H]1CN2CC[C@H]1C[C@@H]2[C@@H](O)c1ccnc2ccc(OC)cc12 [Quinidine] | 0.962 |
| COc1ccc2c3c1O[C@H]1C[C@@H](O)C=C[C@@]31CCN(C)C2 [Galanthamine] | 0.617 |
| Cc1cc2c(s1)Nc1ccccc1N=C2N1CCN(C)CC1 [Olanzapine] | 0.345 |
| COc1ncccc1-c1cnn2ccc(N3CCN(C(=O)OC(C)C)CC3)nc12 | 0.708 |
| CCCCOc1ccc(C(=O)CCN2CCCCC2)cc1 [Dyclonine_(hydrochloride)] | 0.68 |
| COc1cccc2c1C(=O)c1c(O)c3c(c(O)c1C2=O)C[C@@](O)(C(=O)CO)C[C@@H]3O[C@H]1C[C@H](N)[C@@H](O)[C@H](C)O1 [Epirubicin_(hydrochloride)] | 0.904 |
| CC1(C)S[C@@H]2[C@H](NC(=O)[C@H](N)c3ccc(O)cc3)C(=O)N2[C@H]1C(=O)O [Amoxicillin_(sodium)] | 0.69 |
| Cn1ncc(-c2nn(C)c3ncnc(N4CCC4)c23)c1-c1ccc(C(F)(F)F)cc1 | 0.505 |
| CC(C)c1c(C(=O)Nc2ccccc2)c(-c2ccccc2)c(-c2ccc(F)cc2)n1CC[C@@H](O)C[C@@H](O)CC(=O)O [Atorvastatin_(hemicalcium_salt)] | 0.823 |
| NC(=O)c1ccc(OCCCN2CC3CCCC3C2)cc1 (stereo unspecified) | 0.933 |
| CS(=O)(=O)CCNCc1ccc(-c2ccc3ncnc(Nc4ccc(OCc5cccc(F)c5)c(Cl)c4)c3c2)o1 [Lapatinib_(ditosylate)] | 0.126 |
| COc1cc2ncnc(Nc3ccc(F)c(Cl)c3)c2cc1NC(=O)/C=C/CN1CCCCC1 [Dacomitinib] | 1.26 |
| CC(C)n1c(=O)n(C)c2cnc3cc(F)c(-c4ccc(OCCCN5CCCCC5)nc4)cc3c21 | 0.706 |
| CNCC[C@@H](Oc1ccccc1C)c1ccccc1 [Atomoxetine_(hydrochloride)] | 1.16 |
| CC(C)(C)CCN1C[C@@H]2C(CNC(=O)c3cc(Cl)cc(Cl)c3)[C@@H]2C1 (stereo partly specified) | 0.191 |
| CC(C)c1ccc(CC(=O)N2CCN(c3ccc(C#N)nn3)CC2)cc1 | 0.943 |

| Structure (SMILES) | synaptosome phagocytic index |
| --- | --- |
| CC(C)[C@H](NC(=O)c1ccc2ccccc2n1)C(=O)N[C@@H](CC(=O)O)C(=O)COc1c(F)cccc1F | 1.14 |
| C[C@]12C=CC(=O)C=C1CC[C@@H]1[C@@H]2C(=O)C[C@@]2(C)[C@H]1CC[C@]2(O)C(=O)CO [Prednisone] | 0.718 |
| O=C(O)Cc1ccccc1Nc1c(Cl)cccc1Cl [Diclofenac_(Sodium)] | 0.856 |
| COc1cc2c(N3CCN(C(=O)Nc4ccc(OC(C)C)cc4)CC3)ncnc2cc1OCCCN1CCCCC1 [Tandutinib_(hydrochloride)] | 0.778 |
| O=C(O)[C@H]1CSC(c2nc3cc4c(cc3s2)NCC4)=N1 | 0.923 |
| CCCCNc1ncc2c(-c3ccc(CN4CCN(C)CC4)cc3)cn([C@H]3CC[C@H](O)CC3)c2n1 | 0.246 |
| Nc1cc(C(F)(F)F)c(-c2cc(N3CCOCC3)nc(N3CCOCC3)n2)cn1 [Buparlisib_(Hydrochloride)] | 0.429 |
| O=S1(=O)N[C@H]2CCCN2c2ccccc21 | 0.742 |
| CCCC(CCC)C(=O)O [Valproic_acid] | 0.68 |
| CS(=O)(=O)CCNCc1ccc(-c2ccc3ncnc(Nc4ccc(OCc5cccc(F)c5)c(Cl)c4)c3c2)o1 [Lapatinib] | 0.0755 |
| Nc1nc(Cl)nc2c1ncn2[C@H]1C[C@H](O)[C@@H](CO)O1 [Cladribine] | 1.1 |
| COc1ccc(C2CNC(=O)C2)cc1OC1CCCC1 (stereo unspecified) [Rolipram] | 0.814 |
| OC(CCN1CCCCC1)(c1ccccc1)C1CCCCC1 (stereo unspecified) [Trihexyphenidyl_(hydrochloride)] | 1.24 |
| CCN1CCN(C(=O)N[C@@H](C(=O)N[C@@H]2C(=O)N3[C@@H]2SC(C)(C)[C@@H]3C(=O)O)c2ccccc2)C(=O)C1=O [Piperacillin_(sodium)] | 1.13 |
| C#CCN[C@@H]1CCc2ccccc21 [Rasagiline_(mesylate)] | 0.965 |
| CN(C)CCC[C@@]1(c2ccc(F)cc2)OCc2cc(C#N)ccc21 [Escitalopram_(oxalate)] | 0.946 |
| Nc1ccn([C@@H]2O[C@H](CO)[C@@H](O)[C@@H]2O)c(=O)n1 [Cytarabine] | 0.44 |
| CC(=O)OCC(=O)[C@@]1(O)CC[C@H]2[C@@H]3CCC4=CC(=O)C=C[C@]4(C)[C@H]3[C@@H](O)C[C@@]21C [Prednisolone_acetate] | 0.605 |
